This is part of a sample that, as a whole, favours compounds with a hit. Of some 83,000 tested, about 20% had one in any assay.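 Plates (96-well) were seeded with cells, treated with compound at one concentration, and incubated for 48 hours before percent growth was determined.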 A number with no mark means an inactive call. The source made the active and inactive calls. How the source made its calls: active means growth percent below 10; inactive means the rest.
What follows are compounds tested on PC-3 prostate (assay: NCI-60 one-dose screen, 48 h (100 = growth as untreated, 0 = no growth, -100 = all killed)). Details: 10 µM unless noted.
Compound `O=C(NC(=S)Nc1cccc(NC(=S)NC(=O)c2ccccc2)c1)c1ccccc1` has a growth of 61.3%. For `COc1cc(C(=O)Nc2ccc(-c3nc4ccccc4[nH]3)cc2)cc(OC)c1OC`, the growth was 52.5%. `CN(C)c1ccc(N=Cc2ccc(N3CCOCC3)cc2)cc1` was tested, and the growth was 54.1%. Work on `Cc1ccc(C)c(-c2csc(Nc3ccc(C)c(C)c3)n2)c1` yielded a growth of 63.9%. `COc1ccc(-c2nsc3c2NC(=O)CC3c2ccsc2)cc1` (centres undefined) was tested, and the growth was 24.3%. `O=C(NCCCN1CCC(N2CCCCC2)CC1)C1=Cc2cc(Br)ccc2OC1` showed a growth of 17.5%. Work on `CN1CCN(Cc2ccc(C(=O)Nc3cncc(C#Cc4cnc5cccnn45)c3)cc2C(F)(F)F)CC1` yielded a growth of 60.4%. In the case of `Cc1ccccc1CNC(=O)C1CN(c2ccc(Cl)cc2)N(c2ccc(Cl)cc2)C1=O` (centres undefined), the growth is reported as 72.8%. Work on `Cc1sc2ncn(CC(=O)Nc3ccc(S(N)(=O)=O)cc3)c(=O)c2c1C` yielded a growth of 101%. `Fc1cccc(COc2ccc(Nc3ncnc4onc(-c5ccccc5)c34)cc2)c1` gave a growth of 18.4%. `Clc1ncccc1Nc1ccc2nnc(-c3ccncc3)n2n1` was tested, and the growth was 102%. `CCc1ccc(CNCC(O)c2ccccc2)cc1` (centres undefined) was tested, and the growth was 52.7%. `COc1ccc2oc(=O)cc(Cn3cc(Cn4cnc5c4c(=O)n(C)c(=O)n5C)nn3)c2c1` gave a growth of 102%. Compound `COc1ccc(N(C)c2nc(N)nc3sc4c(c23)CCCC4)cc1` has a growth of 27%. Compound `O=C(NCc1ccccc1)C1CN(c2ccc(Cl)cc2)N(c2ccc(Cl)cc2)C1=O` (centres undefined) has a growth of 67.9%. `COc1ccc(C2NCCc3c2[nH]c2ccccc32)cc1CN1CCN(c2ccc(F)cc2)CC1` (centres undefined) gave a growth of 44.8%. With `CNCCNc1nc2ccccc2c2c(=O)c3cccc(OC)c3sc12` the growth was 26.1%. Compound `COc1cc(/C=C/C(=O)c2ccc(Cl)cc2)cc(CN2CCCCC2)c1O` has a growth of 90.6%. For `COc1ccc(-n2c(C(O)c3ccccc3)nn(CN3CCOCC3)c2=S)cc1` (centres undefined), the growth was 101%. `O=C(c1nc2ccccc2[nH]1)C1C(c2cccc([N+](=O)[O-])c2)C2CC3CCCCC3N2[C@@]12C(=O)Nc1cc(Cl)ccc12` (some centres undefined) showed a growth of 19.6%. In the case of `NC(CCl)=NCCC[C@H](N)C(=O)O`, the growth is reported as 76%. For `CCOC(=O)c1ccc2[nH]c(-c3ccccc3)cc(=O)c2c1`, the growth was 89.1%. Compound `COc1ccc(-c2nsc3c2NC(=O)CC3c2cccc(OC)c2)cc1` (centres undefined) has a growth of 23.8%. `CCN(CC)CCCNc1ccnc2cc3ccccc3cc12` gave a growth of 60.7%. With `Cn1cc([C@@H]2Nc3ccc4[nH]ncc4c3[C@H]3[C@H]4CCC(C4)[C@H]32)c(C(F)(F)F)n1` the growth was 52.1%. In the case of `CCOC(=O)C1(C(=O)OCC)N=C(c2ccccc2)C=C1c1ccccc1`, the growth is reported as 83.8%. For `COc1ccccc1N1C(=N)S/C(=C\c2ccc(OCc3ccccc3F)cc2)C1=O`, the growth was 66.9%. Compound `O=C(c1ccccc1)N(CCc1ccc(Cl)cc1)C(=S)N(C(=O)c1ccccc1)c1ccccc1` has a growth of 85.7%. In the case of `COc1ccc(Nc2cc(C)nc(NCc3ccccc3)n2)cc1`, the growth is reported as 28.1%. In the case of `COc1ccc(C(=O)C2CC2c2ccc(Cl)cc2)cc1` (centres undefined), the growth is reported as 72.5%. `CCOC(=O)c1c2c(c(C)n1Cc1ccc(OC)cc1)-c1oncc1CC2` gave a growth of 99.6%. For `Cc1ccc2cc3c(N)c4c(C)ccc(C)c4nc3nc2c1`, the growth was 63.9%. With `O=C1Nc2ccccc2/C1=C/c1ccc[nH]1` the growth was 106%. For `COc1ccc(Cn2cc(Cn3c(=O)c(-c4nc5ccccc5[nH]4)cc4ccccc43)nn2)c(OC)c1OC`, the growth was 17%. `CCOc1cc2c(cc1OCC)C(c1cc(C)c(O)c(C)c1)NCC2` (centres undefined) gave a growth of 82%. In the case of `C=C(C)CCC(C)N1CCC(N2CCC(C(=O)NCCc3ccccc3)CC2)CC1` (centres undefined), the growth is reported as 59.7%. In the case of `COc1ccc(/C=C2\SC(=Nc3ccccc3)NC2=O)cc1`, the growth is reported as -73.5% (active). `CN1C(=O)N(C)C2(c3ccccc3)OC(=S)NC12c1ccccc1` (centres undefined) showed a growth of 92.4%. Work on `O=NN(Cc1cccnc1)C(=O)NC1CCCCC1` yielded a growth of 98.7%.

Source: PubChem BioAssay (NCI)
